Molecules are shown by their SMILES. Results filed as inconclusive are left out. Activity calls are given as the source filed them. Rule for the calls: active = hit-call score of the fitted dose curve at least 0.9, where 1 is the maximum; inconclusive = response in the unintended direction; inactive = score below 0.9.

Read-out in the test: organic anion transporter (SLCO1B1), SLCO1B1 (gene 10599)
The test can be described thus: CLD_SLCO1B1_48hr: CellzDirect (CLD) Gene Expression Assay for organic anion transporter (SLCO1B1) at 48 hours (AID 2283707). How it is done:
CLD_48hr is a cell-based, multiplexed-readout assay that uses hepatocyte, a human liver primary cell, with measurements taken at 48 hours after chemical dosing in a 96-well plate.CLD_SLCO1B1_48hr is one of 16 assay component(s) measured or calculated from the CLD_48hr assay. It is designed to make measurements of mRNA induction, a form of inducible reporter, as detected with chemiluminescence signals by Quantitative Nuclease Protection Assay (qNPA) technology.Data from the assay component CLD_SLCO1B1_48hr was analyzed at the endpoint, CLD_SLCO1B1_48hr, in the positive analysis fitting direction relative to DMSO as the negative control and baseline of activity. Using a type of inducible reporter, gain-of-signal activity can be used to understand changes in the reporter gene as they relate to the gene SLCO1B1. Furthermore, this assay endpoint can be referred to as a primary readout. To generalize the intended target to other relatable targets, this assay endpoint is annotated to the transporter intended target family, where subfamily is organic anion transporter.
Human hepatocyte cultures were treated daily for two consecutive days with fresh dosing solutions containing appropriate concentrations of the 320 ToxCast chemicals (chemical identities were blinded to CellzDirect and other ToxCast collaborators), vehicle control (0.2% DMSO), and positive control inducers as summarized in Table 1. Due to the large number of treatment groups and chemicals examined, the ToxCast chemicals were divided into two groups (spanning two independent cultures of hepatocytes from separate donor preparations (Hu778: ToxCast plates 1 and 2; Hu776: ToxCast plates 3 and 4). Each preparation of human hepatocyte cultures was treated with respective vehicle control, medium only control, set of six positive controls/reference chemicals for the five hepatic receptor pathways, and a subset of eight of the ToxCast chemicals (indoxacarb, pyrithiobac-sodium, norflurazon, cyhalofop-butyl, methomyl, thiram, acetochlor, and propiconazole). These replicate data, coupled with internal replicates designed within the blinded ToxCast chemical library, provided additional data to evaluate interindividual differences between hepatocyte preparations and their potential impact on chemical profiles.Cell morphology and integrity were evaluated using phase-contrast microscopy as an indicator of hepatocyte cell health (Tyson & Green, 1987). Cultures for each treatment group (i.e., media, vehicle [0.2% DMSO], positive control inducers [multiple concentrations], and the ToxCast chemicals [multiple concentrations]) were observed and cell morphology was assessed relative to vehicle control cultures at each harvest time point (0, 6, 24, or 48 h). […] Images were evaluated at the conclusion of the study to assess changes in cell integrity and account for the effects of chemical exposure on uncharacteristic changes in concentration-dependent gene expression profiles. The results from these determinations of apparent cytotoxicity were annotated (yes/no) alongside the corresponding qNPA data for reference.At the conclusion of each treatment period, hepatocyte cultures (96-well) were washed with 1 volume of HBSS, lysed by addition of 25 ul ArrayPlate lysis buffer (HTG, Tucson, AZ), and 70 ul/well of Denaturation Oil, denatured by incubation at 95C for 10 min, and frozen at approximately -70C until analysis by nuclease protection assay (qNPA) (Roberts et al., 2007). For qNPA analysis, cell lysates were thawed at 50C for approximately 30 min, qNPA probes were added, and samples were incubated at 95C for 10 min to begin the detection process by denaturing the target RNA, dissociating the duplexes and secondary structure hybridization. At the conclusion of the hybridization period, S1 nuclease reagent was added to each sample to digest all nonprotected nucleotides at 50C for 60-90 min. […]
Take `CC(C)N1C(=O)c2ccccc2NS1(=O)=O`: the molecule was classed as inactive.
As for `CSC(=O)c1c(C(F)F)nc(C(F)(F)F)c(C(=O)SC)c1CC(C)C`, the call was inactive.
Take `OC(c1ccc(Cl)cc1)(c1ccc(Cl)cc1)C(Cl)(Cl)Cl`: the molecule was called inactive.
On to `Nc1c(Cl)c(Cl)nc(C(=O)O)c1Cl`, for which the molecule was called inactive.
For `COC(=O)NS(=O)(=O)c1ccc(N)cc1` the value was “inactive”.
As for `COP(=S)(OC)SCn1nnc2ccccc2c1=O`, the result was inactive.
As to `CS(=O)(=O)c1cc(C(F)(F)F)ccc1C(=O)c1cnoc1C1CC1`, the result was inactive.
In the case of `CC(C)=CC1C(C(=O)OCc2coc(Cc3ccccc3)c2)C1(C)C` (stereo unspecified), the call was inactive.
The same measure for `Nc1cnn(-c2ccccc2)c(=O)c1Cl`: “inactive”.
Consider `CC(C)C1(C)N=C(c2ncccc2C(=O)O)NC1=O` (stereo unspecified), for which the molecule was called inactive.
The same measure for `COCC(C)N(C(=O)CCl)c1c(C)csc1C` (stereo unspecified): “inactive”; for `COc1cc(OC)nc(NC(=O)NS(=O)(=O)c2ncccc2OCC(F)(F)F)n1`: “inactive”; for `O=C1C2CC=CCC2C(=O)N1SC(Cl)(Cl)Cl` (stereo unspecified): “inactive”.
With `O=P(O)(O)CCCl`, the call was inactive.
With `CO/N=C(/C1=NOCCO1)c1ccccc1Oc1ncnc(Oc2ccccc2Cl)c1F`, the molecule was called inactive.
Regarding `COc1cc(Cl)c(OC)cc1Cl`, the molecule was called inactive.
`CCOc1cc(C(C)(C)C)ccc1C1COC(c2c(F)cccc2F)=N1` (stereo unspecified): the result was inactive.
For `Clc1nc(Cl)nc(Nc2ccccc2Cl)n1`, the molecule was called inactive.
The same measure for `C=C(C)CN(CC)c1c([N+](=O)[O-])cc(C(F)(F)F)cc1[N+](=O)[O-]`: “inactive”; for `CCN(CC)C(=O)C(C)Oc1cccc2ccccc12` (stereo unspecified): “inactive”.
On to `N#CN=C1SCCN1Cc1ccc(Cl)nc1`, for which the molecule was classed as inactive.
`O=c1n(Cl)c(=O)n(Cl)c(=O)n1Cl`: the result was inactive.
For `COC(=O)NC(=S)Nc1ccccc1NC(=S)NC(=O)OC` the value was “inactive”; for `Cc1c(COC(=O)[C@@H]2[C@H](/C=C(\Cl)C(F)(F)F)C2(C)C)cccc1-c1ccccc1`, “inactive”; for `CNC(=O)N(C)c1nnc(C(C)(C)C)s1`, “inactive”.
For `CCCC(=NOCC)C1=C(O)CC(CC(C)SCC)CC1=O` (stereo unspecified), the call was inactive.
The same measure for `Nc1c(Cl)c(F)nc(OCC(=O)O)c1Cl`: “inactive”.
For `O=C(O)c1c(Cl)ccc2cc(Cl)cnc12` the value was “inactive”; for `Clc1cccc(C(Cl)(Cl)Cl)n1`, “inactive”.
The same measure for `COc1ccc(-c2ccccc2)cc1NNC(=O)OC(C)C`: “inactive”; for `COP(=O)(OC)O/C(C)=C/C(=O)N(C)C`: “inactive”.
